# The full list was thinned out, with hits kept by preference.
# LmPK inh = blocks Leishmania mexicana pyruvate kinase activity; purified LmPK, Kinase-Glo ATP luminescence, 1 h; Potency, µM (titrated, usually from 57.5 µM), for inactives: top-dose activity change, negative = inhibition, most hits filed as inhibitors; 290,000 compounds, 0.37% hits; AID 1721; note: potency is the fitted concentration of half-maximal effect; % is set by controls: 0 for no effect and ±100 for the full control effect
# Target sequence (Q27686 whole entry, looked up): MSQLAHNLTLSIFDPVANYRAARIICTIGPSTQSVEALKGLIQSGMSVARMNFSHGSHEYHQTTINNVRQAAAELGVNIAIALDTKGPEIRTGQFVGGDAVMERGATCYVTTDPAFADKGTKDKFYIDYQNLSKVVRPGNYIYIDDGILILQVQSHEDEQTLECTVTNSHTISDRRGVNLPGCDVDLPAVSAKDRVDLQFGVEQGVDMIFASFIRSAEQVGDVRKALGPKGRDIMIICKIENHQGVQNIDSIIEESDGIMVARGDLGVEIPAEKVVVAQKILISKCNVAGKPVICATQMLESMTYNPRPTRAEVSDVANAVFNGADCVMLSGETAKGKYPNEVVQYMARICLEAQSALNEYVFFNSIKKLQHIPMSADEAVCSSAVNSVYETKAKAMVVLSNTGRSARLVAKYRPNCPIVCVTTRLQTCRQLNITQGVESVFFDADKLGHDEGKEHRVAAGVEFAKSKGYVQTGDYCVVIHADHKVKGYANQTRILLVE
#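 Purified LmPK (0.1 nM) with 0.5 mM PEP and 0.1 mM ADP in imidazole buffer pH 7.2 with MgCl2/KCl, 1 h at room temperature. ATP formed was read by luciferase luminescence and normalized to no-enzyme and uninhibited controls.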
# Giardia FBPA inh = Giardia lamblia aldolase inhibition. A8B2U2. Potency, µM (highest dose often 59.6 µM), without a hit: at the highest dose activity, negative = inhibition, hits mostly inhibitors. 290,000 compounds, 0.71% hits. purified Giardia FBPA; note: potency is the fitted concentration of half-maximal effect; % is set by controls: 0 for no effect and ±100 for the full control effect; nearly all actives have a fitted effect of over 55% in size
#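 40 nM FBPA preincubated 10 min at RT with compound (up to 57.5 uM final), then substrate plus GAPDH/TPI/NAD/arsenate coupling and diaphorase/resazurin added. Fluorescence read after 20 min at RT, 525/598 nm.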
# Cycloheximide cs = counter-screen for Shiga toxin inhibitors: cycloheximide protein synthesis inhibition; cell reporter, cycloheximide protein synthesis inhibition counterscreen; max response, %; 300,000 compounds, 12% hits; in the data active = max response mostly above about 13%, no sharp cut-off; inactive = mostly below about 14%; note: read at 38.3 µM for the half of the compounds with a filed dose; 0% is about no effect
# Shiga inhibitor = blocks Shiga toxin action in Vero cells. Vero cells, Shiga toxin protein synthesis inhibition reporter. inhibition, % at 38.7 µM. 290,000 compounds, 9.2% hits; in the data active = inhibition mostly above about 28%, no sharp cut-off; inactive = mostly below about 43%; note: 0% is about no effect
# Tb PYK inh = T. brucei pyruvate kinase inhibition. Potency, µM (doses to about 76.8 µM), for inactives: at the highest dose activity, negative = inhibition, actives largely listed as inhibitors. 410,000 compounds, 0.12% hits. TbPYK enzyme, Kinase-Glo Plus ATP luminescence, 45 min. AID 624173. Q57TT1; note: potency is the fitted concentration of half-maximal effect; % is set by controls: 0 for no effect and ±100 for the full control effect; nearly all actives have a fitted effect of over 50% in size
#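 Enzyme and substrate buffer are dispensed first and compound is pin-transferred. ADP at 130 uM final then starts the reaction, which runs 45 min at room temperature. Detection reagent is added for 10 min before luminescence is imaged.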
# RE007 growth inh = less growth of the S. pombe RE007 Vpr strain | S. pombe RE007 Vpr strain, BacTiter-Glo ATP luminescence, 24 h | Potency, µM (series often up to 92.2 µM), without a hit: top-dose activity change, negative = less growth, actives largely listed as inhibitors | 360,000 compounds, 0.21% hits | AID 651644; active = well fitted falling curve with a large enough effect; inconclusive = small, poorly fitted or top-dose-only effect; inactive = no such curve, though single readings can be large or run the other way; note: potency is the fitted concentration of half-maximal effect; % is set by controls: 0 for no effect and ±100 for the full control effect; nearly all actives have a fitted effect of over 50% in size
#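 Fission yeast RE007 carrying one integrated HIV-1 vpr copy, seeded at OD 0.01 in PMG+AL medium with 23 nL pinned compound. Grown 24 h at 30 degrees; viability read by BacTiter-Glo luminescence after 5 min.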
# Numbers without * were called inactive; i = inactive; ? = inconclusive; / = not tested or not shown; + = active, no number; [ ] = remark or other dose. Unless noted, calls come from the whole dose curve; as a rule, active = well fitted curve in the direction sought with a large enough effect; inconclusive = small, poorly fitted or top-dose-only effect, or another doubt; inactive = no such curve, though single readings can be large; an effect the other way counts as inactive or inconclusive.
SMILES,LmPK inh,Giardia FBPA inh,Cycloheximide cs,Shiga inhibitor,Tb PYK inh,RE007 growth inh
COc1ccc(CCNC(=O)C2CCN(C(=O)c3ccccc3)CC2)cc1,-2%,9%,2,4,-20%,-9%
CC(C)Nc1nc2c(c(=O)n(C)c(=O)n2C)n1C,2%,1%,-3,2,0%,4%
Cc1ccc(/C=N/NC(=S)N2CCOCC2)cc1,-3%,23%,57*,83*,-24%,/
Cc1cccc(NC(=S)NC(=O)c2ccco2)n1,-4%,-18%,16*,35,0%,7%
COc1ccc(Cc2nc(-c3ccncc3)no2)cc1,2%,6%,37*,85*,4%,-5%
CC(=O)N(C)c1ccc(N=Cc2c(O)ccc3ccccc23)cc1,-4%,-20%,17*,25*,-3%,-24%
CCOC(=O)C1CCCN(C(=O)c2ccc3oc(CCc4ccccc4)nc3c2)C1 (configuration not stated),2%,/,39*,38,3%,-5%
COc1ccc(Nc2nc(OC)nc(OC)n2)cc1,-7%,4%,8,22,-4%,10%
CC12COC3(C(=O)Nc4ccc5ccccc5c4)CC1CCC32C (configuration not stated),3%,-3%,35*,122*,-8%,-15%
Cc1ccc(NC(=O)NC2=N/C(=C(/C#N)C(=O)N3CCCC3)c3ccccc32)cc1,-5%,19%,20*,58,-4%,-12%
CCCCC(=O)Nc1cc(C(=O)NCCc2ccccc2)ccc1Cl,-4%,6%,18*,17,2%,16%
CCc1nonc1NC(=O)c1oc2ccc(Br)cc2c1C,-6%,/,-8,8,4%,-7%
O=C(Nc1nccs1)c1ccc(S(=O)(=O)c2ccccc2)cc1,0%,-3%,-4,-9,1%,-1%
O=C(N/N=C/c1ccccc1O)C(=O)N1CCCCCC1,-9%,/,20*,21,1%,-23%
CC1C/C(=C/c2ccccn2)C(=O)/C(=C/c2ccccn2)C1 (configuration not stated),0%,-19%,10,-9,3%,63µM*
COc1ccc(CCNC(=O)CSc2n[nH]c(-c3ccccc3Cl)n2)cc1OC,/,/,/,/,-3%,/
COC(=O)c1ccc(COC(=O)CNS(=O)(=O)c2ccc(C)cc2)cc1,0%,0%,33*,81*,5%,11%
CCOc1ccc(NC(=O)c2ccc3nc(C(C)C)oc3c2)cc1,/,/,/,/,2%,/
Cn1cnc2c(oc3ccccc32)c1=O,/,/,/,/,-6%,0%
CCCNC(=O)/C(C#N)=C1\N=C(NC(=O)c2ccco2)c2ccccc21,2%,/,11,-2,-4%,-20%
COc1ccc(CNC(=O)CCCc2nnc3n(CCC(C)C)c(=O)c4sccc4n23)cc1,/,/,/,/,-5%,/
COC(=O)c1sccc1S(=O)(=O)N(CC(=O)NCc1ccc(C)cc1)c1ccc(Cl)cc1,/,/,/,/,1%,/
Fc1ccc(C[n+]2csc3ccccc32)cc1,5%,-15%,13,46,?,18%
O=C(CCCc1ccccc1)Nc1cccc(C(=O)O)c1,2%,19%,60*,122*,-2%,-1%
CCOC(=O)C1CCN(C2=NC(=O)/C(=C/c3ccccc3OC)S2)CC1,-1%,1%,8,26,12%,0%
SMILES,LmPK inh,Giardia FBPA inh,Cycloheximide cs,Shiga inhibitor,Tb PYK inh,RE007 growth inh
CC(=O)Nc1ccc2c(=O)n(-c3ccccc3)sc2c1,/,/,/,/,7.1µM*,12%
Clc1ncnc2c1oc1ccccc12,-16%,2%,37*,+,-4%,-21%
CC(=O)N1CCC2(CC1)CCN(c1ncccn1)CC2,/,-1%,/,/,0%,/
Cc1ccc(C)c(NC(=O)CSc2nccn2-c2cccc(C)c2C)c1,/,/,/,/,-12%,/
COCCn1c(=O)c(-c2ccccc2)nc2cnc(N(C)C)nc21,/,-16%,/,/,/,/
CCOC(=O)c1nc2ccccc2s1,-20%,-10%,27*,61*,6%,-23%
O=C(N[C@@H](Cc1ccccc1)C(=O)O)c1ccccc1,/,10%,/,/,/,/
COc1cccc(NC(=O)c2ccco2)c1,?,-4%,36*,86*,-6%,-24%
C/C(=N/N=C(\C)c1ccccc1O)c1ccccc1O,-1%,12%,24*,38*,-8%,-2%
CCc1c(C)c2ccc(O)c(CN3CCN(c4ccc(OC)cc4)CC3)c2oc1=O,/,/,/,/,0%,/
O=C(CSc1nnc(-c2ccc(O)cc2)o1)c1ccc(Br)cc1,/,/,/,/,0%,/
O=[N+]([O-])c1ccc(-c2cc(-c3ccc(Cl)cc3)n[nH]2)cc1,-1%,-22%,24,39*,?,-16%
CC[n+]1c(/C=C/c2ccc(OC(C)=O)c(OC)c2)ccc2ccccc21,-3%,-1%,40*,61*,12%,-16%
CCS(=O)(=O)Nc1ccc(C2=NN(S(C)(=O)=O)C(c3cccs3)C2)cc1 (configuration not stated),2%,6%,21*,43,0%,5%
Cc1cc(C(=O)NCC2CCCCC2)ccc1[N+](=O)[O-],-6%,3%,24*,84*,-2%,3%
Cc1ccccc1OCc1nc(-c2ccccc2)no1,-5%,3%,39*,66*,-1%,-10%
CC(C)CNC(=S)NC(=O)c1ccc(Cl)cc1Cl,2%,0%,43*,54*,1%,-30%
CCc1ccccc1NC(=O)C(=O)NCCc1sc(-c2cccc(F)c2)nc1C,/,/,/,/,-4%,/
Cc1ccc(NC(=O)c2ccc([N+](=O)[O-])o2)c(C)c1,-1%,-16%,38*,80*,0%,-27%
N/C(=N\c1nc2ccccc2o1)NC(=O)/C=C/c1ccccc1,3%,3%,0,-7,-1%,4%
CC(C)c1nn2c(=O)cc(COC(=O)c3cccc(NC(=O)COc4ccc(F)cc4)c3)nc2s1,/,/,/,/,1%,/
COCCCn1c(=S)[nH]c2c(sc3ccccc32)c1=O,5%,?,29*,16,-29%,-10%
COc1cccc(-c2nc(SCc3cc(=O)c4ccc(C)c(C)c4[nH]3)n[nH]2)c1,/,/,/,/,1%,/
CCCCCc1nnc(NC(=O)OCCC)s1,4%,13%,14*,27,0%,6%
COc1ccc(C(=O)c2ncc(C(F)(F)F)cc2Cl)cc1,0%,-1%,9,13,-9%,8%

# Screens from PubChem.
